# Bioassay records as filed in PubChem.
# In the library only some 10% were active in any assay of this set; here they are far more common.
# MCF10A rerep – induces DNA re-replication in MCF 10a normal breast cells | MCF 10A DNA re-replication, Hoechst nuclear intensity, 48 h | 350,000 tested, 2.9% active | Potency, µM (doses to about 46.1 µM), for inactives: at the top dose activity, positive = re-replication, usual class: activators; also: % of control where 0% means no effect; nearly all actives have a fitted effect of over 50% in size
# ELG1 DNA repair – blocks ELG1-dependent DNA repair in HEK293T cells; HEK293T ELG1-luciferase reporter, luminescence, 16 h; DNA damage induced by 5-fluorouridine; Potency, µM (top dose mostly 46.1 µM), inactives show at the top dose activity change, negative = inhibition, usual class: inhibitors; 330,000 tested, 2.3% active; AID 504467; also: % is scaled to controls: 0 for no effect and ±100 for the full control effect; nearly all actives have a fitted effect of over 55% in size
#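 HEK293T cells expressing luciferase-tagged ELG1 (2,000/well) received 5-Fluorouridine plus compound or DMSO for 16 hr at 37 °C. Luciferase was read by ONE-Glo luminescence after 30 min at room temperature.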
# RORgamma inh – inhibitors of mouse ROR gamma transcriptional activity; P51450; Drosophila S2 Gal4-RORgamma UAS-luciferase reporter, 20 h; Potency, µM (top dose mostly 53.6 µM), for inactives: top-dose activity change, negative = inhibition, hits mostly inhibitors; 310,000 tested, 5.4% active; AID 2551; also: % is scaled to controls: 0 for no effect and ±100 for the full control effect; nearly all actives have a fitted effect of over 60% in size
# Target sequence (P51450 whole entry, looked up, the tested form may be a part): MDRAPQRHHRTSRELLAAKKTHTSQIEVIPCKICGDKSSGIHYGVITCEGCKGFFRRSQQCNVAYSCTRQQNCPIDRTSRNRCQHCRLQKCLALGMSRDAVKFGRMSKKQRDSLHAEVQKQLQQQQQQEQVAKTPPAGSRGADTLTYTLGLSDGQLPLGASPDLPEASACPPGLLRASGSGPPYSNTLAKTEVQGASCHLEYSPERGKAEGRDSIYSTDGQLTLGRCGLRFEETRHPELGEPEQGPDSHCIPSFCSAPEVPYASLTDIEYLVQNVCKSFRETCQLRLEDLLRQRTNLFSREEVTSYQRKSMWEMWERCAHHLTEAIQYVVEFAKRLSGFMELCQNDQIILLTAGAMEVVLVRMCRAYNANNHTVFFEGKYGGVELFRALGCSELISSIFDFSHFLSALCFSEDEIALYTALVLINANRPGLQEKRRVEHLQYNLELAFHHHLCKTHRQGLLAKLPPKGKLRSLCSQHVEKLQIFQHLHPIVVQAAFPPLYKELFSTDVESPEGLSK
#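 Compounds are pin-transferred onto Drosophila Schneider cells expressing a copper-inducible Gal4–ROR gamma transactivation domain fusion. After 1 hr, copper sulfate is added to 700 uM final; luciferase is read 20 hr later.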
# Gal4-VP16 FLuc – Gal4-VP16 reporter inhibition counter-screen | Drosophila S2 Gal4-VP16 UAS-luciferase, luminescence, 20 h | Potency, µM (doses to about 53.6 µM), without a hit: at the highest dose activity, negative = inhibition, usual class: inhibitors | 310,000 tested, 3.5% active | AID 2546;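 also: Gal4-VP16 expression switched on by copper sulfate through the metallothionein promoter; % is scaled to controls: 0 for no effect and ±100 for the full control effect; nearly all actives have a fitted effect of over 50% in size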
# SW480 rerep – induces DNA re-replication in SW480 colon adenocarcinoma cells; SW480 DNA re-replication, Hoechst DNA content imaging, 48 h; AID 624297; 340,000 tested, 1.8% active; Potency, µM (titrated, usually from 46.1 µM), inactives show top-dose re-replication activation, actives largely listed as activators; also: % of control where 0% means no effect; nearly all actives have a fitted effect of over 55% in size
#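 Image-based DNA-content assay: after two days of treatment, nuclei were labelled with the DNA dye Hoechst and imaged, and hits were compounds raising the count of nuclei showing high fluorescence intensity.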
# Numbers without * were called inactive; ? = inconclusive; . = no result given; [ ] = dose if it differs, or a comment. Calls follow the shape of the dose curve; as a rule, active = well fitted curve in the direction sought with a large enough effect; inconclusive = small, poorly fitted or top-dose-only effect, or another doubt; inactive = no such curve, though single readings can be large; an effect the other way counts as inactive or inconclusive. Potency is read from the fitted curve at half-maximal effect.
SMILES,MCF10A rerep,ELG1 DNA repair,RORgamma inh,Gal4-VP16 FLuc,SW480 rerep
CC(C)Oc1ccc(C(=O)NC(=S)N2CCOCC2)cc1,-4%,?,3.5µM*,1.3µM*,.
CCn1c(CNC(=O)c2ccc(F)cc2)cc2ccccc21,0%,15%,42%,24%,2%
C[n+]1c2n(c3ccccc31)N=C(c1ccc(-c3ccccc3)cc1)CS2,33%,?,-93%,?,1%
COc1ccccc1-n1c(C)cc(/C=C2/C(=N)N3C(=NC2=O)SN=C3S(C)(=O)=O)c1C,?,?,-38%,?,1%
Cc1ccccc1/C=N/n1c(C2CCCCC2)n[nH]c1=S,?,2%,16µM*,?,-4%
COc1cc(-c2noc(CCCC(=O)NC3CCCCC3)n2)cc(OC)c1OC,2%,5.2µM*,-3%,3%,4%
Cn1ncc([N+](=O)[O-])c1C(=O)Nc1nccs1,-4%,-2%,-28%,0%,-4%
Cc1ccc(C(=O)c2cc([N+](=O)[O-])ccc2N2CCCCC2)c(C)c1,?,17%,-15%[10 µM],-7%,1.3µM*
COc1ccccc1-c1c(-c2ccc(OCC(=O)NN)cc2O)n[nH]c1C(F)(F)F,?,-27%,-25%,11µM*,13%
COc1ccc(OCCNC(=S)Nc2cccc3ccccc23)cc1,9%,-14%,2.8µM*,6.3µM*,?
Cc1noc(C)c1COC(=O)c1ccc(F)c(S(=O)(=O)N2CCCCC2)c1,12%,?,8%,12%,-58%
COc1ccc(NC(=S)N2CCN(C/C=C/c3ccccc3)CC2)cc1,8%,?,?,?,3%
CCN(CC)c1ccc(N=Cc2cc(Br)ccc2O)cc1,?,?,18µM*,?,10µM*
COC(=O)c1c(NC(NC(=O)c2ccccc2)(C(F)(F)F)C(F)(F)F)sc2c1CCN(C)C2,?,-22%,-14%,3%,0.52µM*
CNC(=S)N1N=C(c2ccccc2)CC1c1ccccc1Cl (stereo unspecified),?,4%,18µM*,-9%,10%
Cc1cccc2cc(CN(C(=S)NCC(C)C)C3CCCC3)c(=O)[nH]c12,5%,-4%,-43%,?,2%
CCN(CC)c1ccc2cc(-c3nc4ccccc4[nH]3)c(=O)oc2c1,4.1µM*,?,2.8µM*,-7%[0.365 µM],5.2µM*
COc1ccc(/C=C/C(=O)NC(=S)Nc2ccc(S(N)(=O)=O)cc2)cc1OC,0%,?,-8%,-3%,-104%
CC(=O)Nc1ncc([N+](=O)[O-])s1,-4%,.,-1%,-14%,2%
COc1cc(SC)ccc1C(=O)Nc1ccc(C)cc1C,?,?,35%,3%,1%
Cc1ccc(C)c(N2CCN(C(=O)c3ccc4nsnc4c3)CC2)c1,?,?,-3%,-1%,21µM*
CCCC(C)c1nnc(NC(=O)C2CCCO2)s1 (stereo unspecified),5.2µM*,?,-2%,-8%,21µM*
Cc1ccc(-c2nnc(N3CCN(C(=O)COc4ccccc4)CC3)c3ccccc23)cc1,?,21µM*,5%,-4%,15%
CCCCS/C(N)=N/N=C/c1ccccc1O,?,?,0.63µM*,1.1µM*,?
CCNC(=O)CSc1nnc(-c2ccccc2Br)n1-c1cccc(C(F)(F)F)c1,11%,8%,-41%,1%,13%
SMILES,MCF10A rerep,ELG1 DNA repair,RORgamma inh,Gal4-VP16 FLuc,SW480 rerep
CCC(=O)Nc1ccc(N2CCN(C(=O)c3ccco3)CC2)c(Cl)c1,0%,?,.,.,4%
Nc1nonc1-n1nnc(C(=O)N/N=C/c2ccc(OCc3ccccc3)cc2)c1COc1ccc(F)cc1,11%,?,-7%,1%,0%
N#Cc1c(N)n(CCNC(=O)c2ccc(Cl)cc2)c2nc3ccccc3nc12,18µM*,?,-26%,-19%,?
CC1Cc2ccccc2N1Cc1cccc([N+](=O)[O-])c1 (stereo unspecified),-5%,0%,1%,-19%,7%
CC1CCc2nc3sc4c(c3c(N)c2C1)CCCC4 (stereo unspecified),?,?,-36%,-14%,14%
Cc1nnc(C)n1/N=C/c1ccccc1,-8%,-1%,-10%,-4%,-4%
COc1ccc(/C=C/c2c(-c3ccc(OC)cc3)sc3ccc(N4CCOCC4)cc23)cc1,8.2µM*,?,3%,2%,1%
O=C(O)c1cccc(NC(=S)N/N=C/c2cccc(O)c2)c1,0%,?,0%,-5%,-1%
Cc1cc(NC(=O)COC(=O)c2ccc(OC(F)(F)F)cc2)no1,-5%,18%,.,.,-10%
O=C(Nc1ccc(CN2CCCCC2)cc1)Nc1ccc(Br)cc1Cl,16µM*,9%,23%,-13%,?
O=C(NCCCN1CCCCC1)c1ccc2c(c1)NC(=O)c1ccccc1S2,21%,0%,3%,1%,-6%
COc1ccc(NC(=O)C(C)N2C(=O)C3CC=C(Cl)CC3C2=O)cc1 (stereo unspecified),-2%,-1%,-4%,1%,-2%
CC1CCCCC1NC(=O)c1ccc(S(=O)(=O)N2CCN(C)CC2)cc1 (stereo unspecified),11%,0%,-25%,-2%,-2%
NC(=O)c1ccccc1N/C=C/C(=O)c1ccc(Cl)cc1,?,?,1.4µM*,1.6µM*,7%[9.22 µM]
CCn1c(CCNC(=O)c2cccs2)nnc1SCC(=O)Nc1nc(-c2ccccc2)cs1,?,23µM*,?,29%,-1%
CCOc1ccc(Br)cc1/C(C)=N\NC1=NCCN1,?,?,-33%,7.9µM*,?
COCC(=O)N/N=C\c1ccc(OC/C=C/c2ccccc2)c(OC)c1,?,?,13µM*,?,?
COc1cccc(CN(C)C(=S)Nc2cccc(C)c2)c1,0%,4%,11µM*,?,5%
O=C(Nc1nccs1)C1CC2CCC1C2 (stereo unspecified),3%,-17%,7.9µM*,-5%,-5%
N#CC1=C(N)Oc2n[nH]c(-c3ccccc3)c2C1c1cccnc1 (stereo unspecified),5%,21%,2%,6%,-2%
CC1(C)COC(c2cc([N+](=O)[O-])ccc2Cl)=N1,-1%,5%,-1%,10%,-10%
Cc1nn(CCc2nn[nH]n2)c2nc(-c3ccc(C4CCCCC4)cc3)cc(C(F)(F)F)c12,12µM*,13%,8%,2%,-3%
O=C(NCC1CCCO1)c1cc([N+](=O)[O-])ccc1N1CCC(Cc2ccccc2)CC1 (stereo unspecified),13%,23µM*,.,.,-24%
COc1ccc(/C=C/C(=O)c2cc3cccc(OC)c3oc2=O)cc1,?,0%,29%,-4%,?
CN(C(=O)COC(=O)/C=C/c1ccc(C(F)(F)F)cc1)C1CCS(=O)(=O)C1 (stereo unspecified),-14%,-7%,?,-11%,-20%
C[C@H]1C(c2ccc(F)cc2)=NN(c2ccccc2)[C@@H]1CO,10µM*,5%,-24%,?,5.2µM*
